In PubChem BioAssay (NCI):
Compounds without any hit were thinned out: in the full panel of roughly 83,000, 20% have a hit.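 For each line, cells grew in 96-well plates with the test compound present at a single concentration for 48 hours.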 Activity calls are given as the source filed them. How the source made its calls: active means growth percent below 10; inactive means the rest.

How the values were obtained:
Test in all cases: NCI-60 one-dose screen, 48 h (100 = growth as untreated, 0 = no growth, -100 = all killed)
Conditions in all cases: 10 µM unless noted
SK-MEL-2 melanoma = test system: SK-MEL-2 melanoma
SN12C renal = test system: SN12C renal
UO-31 renal = test system: UO-31 renal
CAKI-1 renal = test system: CAKI-1 renal
A498 renal = test system: A498 renal
CCRF-CEM leukemia = test system: CCRF-CEM leukemia
MOLT-4 leukemia = test system: MOLT-4 leukemia
SR leukemia = test system: SR leukemia
RPMI-8226 leukemia = test system: RPMI-8226 leukemia
OVCAR-8 ovarian = test system: OVCAR-8 ovarian
OVCAR-4 ovarian = test system: OVCAR-4 ovarian
SK-OV-3 ovarian = test system: SK-OV-3 ovarian
OVCAR-3 ovarian = test system: OVCAR-3 ovarian
HS 578T breast = test system: HS 578T breast
NCI/ADR-RES ovarian = test system: NCI/ADR-RES ovarian
TK-10 renal = test system: TK-10 renal
ACHN renal = test system: ACHN renal
OVCAR-5 ovarian = test system: OVCAR-5 ovarian
IGROV1 ovarian = test system: IGROV1 ovarian
EKVX NSCLC = test system: EKVX NSCLC

Measured: growth

N#Cc1c2ccccc2nc2ccccc12
inactive: SK-MEL-2 melanoma 125% | SN12C renal 93.5% | UO-31 renal 77.5% | CAKI-1 renal 98% | A498 renal 67.1% | CCRF-CEM leukemia 98.2% | MOLT-4 leukemia 97.1% | SR leukemia 103% | RPMI-8226 leukemia 99.3% | OVCAR-8 ovarian 93.9% | OVCAR-4 ovarian 83.2% | SK-OV-3 ovarian 116% | OVCAR-3 ovarian 110% | HS 578T breast 103% | NCI/ADR-RES ovarian 100%

O=[n+]1c2ccccc2n([O-])c2cc(Cl)ccc21
active: CCRF-CEM leukemia -6.38% | MOLT-4 leukemia -30.4% | SR leukemia 1.27%
inactive: SN12C renal 62.3% | UO-31 renal 55.7% | TK-10 renal 102% | ACHN renal 20.7% | CAKI-1 renal 19.3% | A498 renal 81.6% | RPMI-8226 leukemia 73.8% | OVCAR-8 ovarian 43% | OVCAR-5 ovarian 108% | OVCAR-4 ovarian 40.3% | SK-OV-3 ovarian 87.7% | IGROV1 ovarian 65.6% | OVCAR-3 ovarian 44.6% | HS 578T breast 88.8% | NCI/ADR-RES ovarian 59.6%

CCCCCCCCc1cc(Cl)c(O)c(Cl)c1
inactive: EKVX NSCLC 98.9% | SN12C renal 103% | UO-31 renal 97.2% | TK-10 renal 113% | ACHN renal 103% | CAKI-1 renal 89.6% | A498 renal 108% | CCRF-CEM leukemia 111% | MOLT-4 leukemia 98.2% | SR leukemia 83.1% | RPMI-8226 leukemia 98.3% | OVCAR-8 ovarian 103% | OVCAR-5 ovarian 101% | OVCAR-4 ovarian 115% | SK-OV-3 ovarian 101% | IGROV1 ovarian 133% | OVCAR-3 ovarian 101% | HS 578T breast 98.7% | NCI/ADR-RES ovarian 103%

O=Nc1ccc2ccccc2c1O
active: TK-10 renal 9.55% | OVCAR-8 ovarian 6.45% | OVCAR-3 ovarian 2.86% | NCI/ADR-RES ovarian 6.37%
inactive: EKVX NSCLC 64.1% | SN12C renal 42.4% | UO-31 renal 79.8% | ACHN renal 69.1% | CAKI-1 renal 78.1% | A498 renal 95.3% | CCRF-CEM leukemia 64.5% | MOLT-4 leukemia 91.2% | SR leukemia 60.1% | RPMI-8226 leukemia 70% | OVCAR-5 ovarian 81.8% | OVCAR-4 ovarian 35.2% | SK-OV-3 ovarian 95% | IGROV1 ovarian 53.2% | HS 578T breast 51%

CCCCCCCCCCCCNCCCc1ccccc1
inactive: SN12C renal 62.9% | UO-31 renal 60.8% | TK-10 renal 104% | ACHN renal 78.1% | CAKI-1 renal 93% | A498 renal 76.5% | CCRF-CEM leukemia 48.9% | MOLT-4 leukemia 54.8% | OVCAR-8 ovarian 79.3% | OVCAR-5 ovarian 81.2% | OVCAR-4 ovarian 46.5% | SK-OV-3 ovarian 103% | IGROV1 ovarian 75.4% | OVCAR-3 ovarian 83% | HS 578T breast 88.6% | NCI/ADR-RES ovarian 75.1%
active: SR leukemia -34.3% | RPMI-8226 leukemia 6.17%

S=C(S)OCN1CCOCC1
inactive: EKVX NSCLC 97.4% | SN12C renal 103% | UO-31 renal 75.9% | TK-10 renal 97.9% | ACHN renal 100% | CAKI-1 renal 92.6% | A498 renal 70.6% | CCRF-CEM leukemia 59% | MOLT-4 leukemia 92.5% | SR leukemia 65.2% | RPMI-8226 leukemia 100% | OVCAR-8 ovarian 88% | OVCAR-5 ovarian 97.6% | OVCAR-4 ovarian 56.5% | SK-OV-3 ovarian 98.9% | IGROV1 ovarian 56.5% | OVCAR-3 ovarian 118% | NCI/ADR-RES ovarian 96.2%

S=C(SSC(=S)N1CCOCC1)N1CCOCC1
inactive: EKVX NSCLC 95.3% | SN12C renal 99.7% | UO-31 renal 76.9% | TK-10 renal 95.7% | ACHN renal 98.3% | CAKI-1 renal 79.1% | A498 renal 90.6% | CCRF-CEM leukemia 21.9% | MOLT-4 leukemia 93.6% | SR leukemia 31.4% | RPMI-8226 leukemia 76.9% | OVCAR-8 ovarian 96.8% | OVCAR-5 ovarian 106% | OVCAR-4 ovarian 65.7% | SK-OV-3 ovarian 102% | IGROV1 ovarian 29.1% | OVCAR-3 ovarian 74.6% | HS 578T breast 97.7% | NCI/ADR-RES ovarian 106%

O=C1C(=O)c2cc([N+](=O)[O-])ccc2-c2ccccc21
inactive: A498 renal 110% | SK-OV-3 ovarian 55.7%
active: EKVX NSCLC -88.8% | SN12C renal -88.9% | UO-31 renal -87.7% | TK-10 renal -85.2% | ACHN renal -99.3% | CAKI-1 renal -68.6% | CCRF-CEM leukemia -13.5% | MOLT-4 leukemia 0.151% | SR leukemia -7.48% | RPMI-8226 leukemia -42.1% | OVCAR-8 ovarian -58.6% | OVCAR-5 ovarian -79.2% | OVCAR-4 ovarian -97.6% | IGROV1 ovarian -72.5% | OVCAR-3 ovarian -94% | NCI/ADR-RES ovarian -74.2%

CN=C(N)N/N=C(\c1ccccc1)c1ccc(Br)cc1
inactive: SN12C renal 16.2% | TK-10 renal 21.6% | ACHN renal 21.5% | RPMI-8226 leukemia 27.5% | OVCAR-5 ovarian 32.4% | OVCAR-4 ovarian 42.1% | HS 578T breast 18.4%
active: UO-31 renal 0.0982% | CAKI-1 renal 0.888% | A498 renal -19.2% | CCRF-CEM leukemia 2.24% | MOLT-4 leukemia -14% | SR leukemia -15.2% | OVCAR-8 ovarian 1.03% | SK-OV-3 ovarian -1.99% | IGROV1 ovarian -7.13% | OVCAR-3 ovarian 2.68% | NCI/ADR-RES ovarian 9%
